{"source": "PubChem BioAssay AID686996", "about": "(Broad Institute, 2013)", "note": "In all, about 350,000 compounds went through this assay and about 1,900 (0.54%) were called active.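 Rule for the calls: active = mean inhibition across replicates at least about 35%, with every replicate also reaching that limit (limit read from the data); inconclusive = only one of the two criteria met; inactive = neither criterion met.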 The sample as a whole holds a higher share of actives than the screen did."}
{"biological_target": "Caspase-6 (Homo sapiens) (UniProt P55212)", "sequence (P55212 24-179 limits assumed)": "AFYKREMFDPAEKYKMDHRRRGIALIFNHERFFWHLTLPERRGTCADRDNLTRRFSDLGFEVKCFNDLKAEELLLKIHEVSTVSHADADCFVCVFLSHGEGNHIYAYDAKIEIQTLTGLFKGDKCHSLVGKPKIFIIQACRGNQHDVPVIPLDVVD", "sequence (P55212 194-293 limits assumed)": "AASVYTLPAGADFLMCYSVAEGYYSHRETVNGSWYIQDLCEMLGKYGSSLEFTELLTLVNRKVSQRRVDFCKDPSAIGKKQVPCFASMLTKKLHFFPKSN", "assay": "inhibition of CASP6 peptide cleavage – biochemical, VEID-R110 fluorescence, single point, set 2, primary screen (AID 686996);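 note: 0% = median of neutral control wells and 100% = no fluorescence left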", "conditions": "purified caspase-6, Z-VEID-R110 cleavage fluorescence; at 12.5 µM; active compounds read high"}
{"smiles": "Cc1ccc(S(=O)(=O)N[C@@H]2CC[C@H](CCn3cc(C4(O)CCCC4)nn3)O[C@H]2CO)cc1", "inhibition": "-2.61% (inactive)"}
{"smiles": "COc1cc(/C=C/C(=O)OCC(=O)NC(=O)NCc2ccccc2)ccc1OCC#N", "inhibition": "0.201% (inactive)"}
{"smiles": "COC(=O)c1ccc(COc2ccc(/C=C/C(=O)c3ccc(OC)c(CSCC(=O)O)c3)cc2OC)cc1", "inhibition": "41% (active)"}
{"smiles": "O=C(Nc1ccncc1)c1ccc([N+](=O)[O-])cc1Cl", "inhibition": "-0.931% (inactive)"}
{"smiles": "Cc1cc(C)c2nc(-c3ccco3)cc(C(=O)O)c2c1", "inhibition": "42.1% (active)"}
{"smiles": "CC(C)(C)[S@@](=O)N1Cc2cc(C(=O)O)nc(-c3cccc(-c4cccc(F)c4)c3)c2[C@H]1CCO", "inhibition": "-2.52% (inactive)"}
{"smiles": "O=C(C1CCC1)N1CC[C@@H]2[C@H]1c1cc(C#Cc3ccc(F)cc3)ccc1N[C@@H]2CO", "inhibition": "1.04% (inactive)"}
{"smiles": "Cc1cc(C=O)c(C)n1-c1ccc(NC2CCCCC2)c([N+](=O)[O-])c1", "inhibition": "-0.869% (inactive)"}
{"smiles": "O=S(=O)(c1ccccc1)N1CC[C@@H]2[C@@H](CO)Nc3ccc(-c4ccccc4F)cc3[C@@H]21", "inhibition": "-0.847% (inactive)"}
{"smiles": "CN(C)CCCNC(=O)C[C@H]1CC[C@H]2[C@@H](COC[C@H](O)CN2C(=O)c2ccncc2)O1", "inhibition": "0.773% (inactive)"}
{"smiles": "CC(C)(O)C#Cc1ccc([C@H]2[C@@H](CO)N3CCCCN(C(=O)c4ccncc4)C[C@H]23)cc1", "inhibition": "1.18% (inactive)"}
{"smiles": "CCC(=O)N(C)C[C@H]1Oc2ncc(C#Cc3cccnc3)cc2C(=O)N([C@H](C)CO)C[C@H]1C", "inhibition": "2.38% (inactive)"}
{"smiles": "C[C@@H]1CN([C@H](C)CO)C(=O)Cc2cc(NC(=O)CCN3CCOCC3)ccc2O[C@H]1CN(C)C", "inhibition": "0.558% (inactive)"}
{"smiles": "Cc1cc2nc3c(=O)[nH]c(=O)nc-3n(C[C@H](O)[C@H](O)[C@H](O)CO)c2cc1C", "inhibition": "-54.4% (inactive)"}
{"smiles": "O=C(Nc1ccccc1C(=O)Nc1ccncc1)c1ccc([N+](=O)[O-])cc1", "inhibition": "-0.84% (inactive)"}
{"smiles": "COC(=O)CCCCC1=CCC2C(=O)C=C(O)C2C1", "note": "(stereo not given)", "inhibition": "70.5% (active)"}
{"smiles": "Cc1cc(N=Nc2ccc3ccccc3c2)ccc1O", "inhibition": "2.65% (inactive)"}
{"smiles": "O=C(NC1=CC(=O)c2ccccc2C1=O)c1ccccc1", "inhibition": "1.17% (inactive)"}
{"smiles": "COc1cccc(CNC(=O)[C@H]2CCCN2C(=O)[C@H]2CCCN2C(=O)C2CCCCC2)c1", "inhibition": "5.61% (inactive)"}
{"smiles": "COc1ccc(CN(C)C[C@H]2OCCCC[C@@H](C)Oc3ccc(NS(C)(=O)=O)cc3C(=O)N([C@@H](C)CO)C[C@H]2C)cc1", "inhibition": "-2.66% (inactive)"}
